CHT PAM: CHT positive allosteric modulators, primary screen, cell-based, membrane potential dye, choline EC20; High affinity choline transporter 1 (Homo sapiens), Q9GZV3; CHT-expressing cells; stronger effect = higher value; LV-AA mutant CHT in HEK293 cells; B-score at 10 µM; actives 0.49% (n = 310,000);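 active = initial fluorescence not abnormally high and integrated response B-score, plate-corrected, over 3 SD above library mean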
CHT inh: inhibitors of human choline transporter CHT | AID 488975, 2010 | actives 0.86% (n = 310,000) | B-score at 10 µM | CHT-expressing cells, membrane potential dye, choline response; stronger effect = lower value;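 active = B-score over 3 SD under the library average, and starting fluorescence ratio not unusually high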;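 note: choline stimulus applied at its EC90 after an EC20 pre-addition; B-score computed on integrated fluorescence ratio after choline addition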
Kir21 inh: inhibitors of mouse Kir2.1 inward-rectifier potassium channel | HEK293-Kir2.1, FluxOR thallium flux fluorescence; stronger effect = lower value | actives 0.85% (n = 310,000) | B-score at 10 µM;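 active = fluorescence ratio B-score at or below minus 3 SD of library scores, with starting-brightness B-score within 2 SD, cut at about -4.2 in these data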;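 note: channel flux triggered by added potassium and thallium sulfate stimulus; B-score of peak minus minimum fluorescence over baseline after thallium stimulus; more negative B-score means stronger Kir2.1 block with less thallium influx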
Target sequence (P35561 whole entry, looked up): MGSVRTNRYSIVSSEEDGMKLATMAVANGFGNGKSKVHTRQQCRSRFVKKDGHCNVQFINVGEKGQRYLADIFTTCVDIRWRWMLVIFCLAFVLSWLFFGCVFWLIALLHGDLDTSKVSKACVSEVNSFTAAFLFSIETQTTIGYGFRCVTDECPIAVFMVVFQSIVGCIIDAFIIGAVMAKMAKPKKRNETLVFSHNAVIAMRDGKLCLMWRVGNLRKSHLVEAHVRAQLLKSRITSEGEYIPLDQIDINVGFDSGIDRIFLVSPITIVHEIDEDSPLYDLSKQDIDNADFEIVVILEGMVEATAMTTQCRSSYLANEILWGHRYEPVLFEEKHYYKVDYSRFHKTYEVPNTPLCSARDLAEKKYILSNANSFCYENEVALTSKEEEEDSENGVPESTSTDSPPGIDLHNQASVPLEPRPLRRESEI
H9c2 TAG inh: inhibitors of triacylglycerol accumulation, primary screen, cell-based, uHTS, fluorescence, H9c2; H9c2 cells, Nile Red lipid (TAG) fluorescence; cells loaded with 200 µM oleic acid; actives 0.66% (n = 230,000); inhibition, % at 12.5 µM;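 active = pattern-corrected inhibition of lipid staining of at least 50% with the nuclear-stain viability signal not falling by more than 50%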
CHT inh conf: CHT inhibitors, confirmation, cell-based, membrane potential dye, duplicate | CHT-expressing cells, choline membrane potential dye; LV-to-AA substituted CHT, HEK293 cells | actives 70% (n = 2,400) | shares compounds with CHT inh | CHT activity remaining % of control (stronger effect = lower value), % at 10 µM | AID 493221, 2011;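 active = choline transporter activity left, mean of duplicates at 10 µM, below buffer-only control mean minus 3 SD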;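 note: depolarization triggered by choline at its EC90 following an EC20 pre-addition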
HEK293 MPD ctr: membrane potential effects in parental HEK293, counter-screen for CHT inhibitor project, cell-based, membrane potential dye; membrane potential ratio readout (active if shifted either direction beyond buffer ±3SD; no single direction) at 10 µM; actives 4% (n = 2,400); shares compounds with CHT inh; AID 493222, 2011; choline response; active = decrease or increase beyond buffer ±3SD;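 note: parental cells lack the transporter so any hit is non-specific; ratio is peak minus trough fluorescence over baseline after EC90 choline challenge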
Numbers stand for hits; . = inactive; / = no result given. Compounds with a hit are over-represented: about 2% of the library has one in this group of screens.

SMILES | CHT PAM | CHT inh | Kir21 inh | H9c2 TAG inh | CHT inh conf | HEK293 MPD ctr
O=C(NNC(=S)NC(=O)c1sc2ccccc2c1Cl)c1ccc(Cl)cc1 | . | -7.33 | . | / | 32.5% | .
CC(C)(C)c1ccc(C(=O)N2CCN(c3ncccn3)CC2)cc1 | . | . | . | / | / | /
COc1ccc(-c2c[n+]3c(n2-c2c(C)n(C)n(-c4ccccc4)c2=O)CCCCC3)cc1 | . | . | . | . | / | /
CC(C)(C)N(NC(=O)Nc1ccccc1)C(=O)c1ccccc1 | . | -6.1 | . | / | . | .
CC1(C(=O)N2CCC(CC3CC(c4ccc(Cl)cc4)=NO3)(C(=O)NCC3CCCCC3)CC2)CC1 (stereo unspecified) | . | -5.2 | . | . | 71% | .
O=C(Nc1cccc(S(=O)(=O)NC2=NCCC2)c1)c1cc(Cl)ccc1[N+](=O)[O-] | . | -6.8 | . | . | 21% | .
O=[N+]([O-])c1cc(-c2ncccn2)c([N+](=O)[O-])s1 | . | -6.3 | . | / | 48% | .
CCOc1ccccc1/C=C/C(=O)NCC(=O)N1CCC(N(C)C2CCCCC2C)CC1 (stereo unspecified) | . | -5.5 | . | / | 11% | .
O=C(NCCCn1ccnc1)c1cn(-c2ccccc2)nc1-c1ccc(F)cc1 | . | -6.9 | . | / | 36% | .
COc1ccccc1Cn1c(/C=C/c2ccccc2)nc2ccccc21 | . | . | . | / | / | /
O=C(CN1C(=O)C2CCCCC2C1=O)Nc1ccc(OC(F)F)c(Cl)c1 (stereo unspecified) | / | / | / | . | / | /
O=S(=O)(Nc1nc2ccccc2s1)c1ccc(Br)s1 | . | -7.1 | . | / | 69% | .
Cc1ccc(NC(=O)CSc2nnc3n2CCCCC3)cc1S(=O)(=O)N1CCOCC1 | / | / | / | . | / | /
CCCc1cc(=O)[nH]c(SCc2cc(C(=O)OC)c(C)o2)n1 | . | -6 | . | . | . | .
O=C(COC(=O)c1ccccc1Oc1ccccc1)NCc1ccco1 | . | -5.43 | . | . | . | .
COc1cc(/C=C2\S/C(=N/S(=O)(=O)Cc3ccccc3)NC2=O)c([N+](=O)[O-])cc1OC | . | -5 | . | . | 49% | .
COC(=O)[C@@H](NC(=O)N1CCN(C(=O)C2COc3ccccc3O2)CC1)C(C)C (stereo partly specified) | . | . | . | / | / | /
CCCCCCn1c(N(CC)CC)nc2c1c(=O)[nH]c(=O)n2C | . | -6.4 | . | / | . | .
O=C(COc1ccccc1[N+](=O)[O-])Nc1cccc(C(=O)Nc2ccccc2C(=O)O)c1 | . | . | . | / | / | /
COC(=O)c1ccc(Nc2cc(C)nc3ccc(C)cc23)cc1 | . | . | . | . | / | /
O=S(=O)(Nc1nc2ccccc2nc1NCc1ccco1)c1ccc(F)cc1 | . | -6.2 | . | . | . | .
Cn1c(CCN2CCN(c3ccccn3)CC2)nc2cc(NS(=O)(=O)c3ccccc3)ccc21 | . | . | . | / | / | /
CC(C)(C)c1ccc(OCC(=O)NNC(=O)CCc2ccccc2)cc1 | . | . | . | . | / | /
Cc1[nH]n(-c2ccc([N+](=O)[O-])cc2)c(=O)c1C=NCCc1ccc(S(N)(=O)=O)cc1 | . | . | . | / | / | /
Clc1ccc(SCCOCCN2CCCCCC2)cc1 | . | . | . | . | / | /
SMILES | CHT PAM | CHT inh | Kir21 inh | H9c2 TAG inh | CHT inh conf | HEK293 MPD ctr
O=C(COC(=O)c1ccccc1O)NCc1ccc2c(c1)OCO2 | / | / | / | . | / | /
CCN(CC(=O)Nc1ccc(C)c(S(=O)(=O)N2CCOCC2)c1)Cc1ccccc1 | . | . | . | . | / | /
CC(C)c1ccc(C(C)NC(=O)C2CCCC2)cc1 (stereo unspecified) | . | -5.3 | . | . | 66% | .
O=C1NC(=O)/C(=C/c2ccccc2Oc2ccc(Cl)cc2)S1 | . | . | . | . | / | /
CS(=O)(=O)c1ccccc1C(=O)Nc1ccc(S(=O)(=O)N2CCCC2)cc1 | / | / | / | . | / | /
COc1cc2c(cc1OC)CN(S(=O)(=O)c1ccc3c(c1)OCCO3)CC2 | . | . | . | . | / | /
O=C(c1cccc(-c2nnc(-c3ccccc3)o2)c1)N1CCCCC1 | . | -6.3 | . | . | . | .
Cc1ccc(CNC(=O)c2ccccc2NS(=O)(=O)c2ccc(Cl)nc2)cc1 | . | -5.75 | . | . | 54.0% | .
OCC1(CCOc2ccccc2)CCN(Cc2ccncc2)CC1 | . | . | . | / | / | /
Cc1cc(/C=N/NC(=O)C(=O)N2CCCC2)c(C)n1-c1cccc(Br)c1 | . | -7.4 | . | / | 58% | .
